# Imprint erasure = qHTS Assay for Compounds that Induce Erasure of Genomic Imprints. AID 1948, 2009. mouse ES Peg3-LacZ reporter, beta-gal luminescence, 40 h. Potency, µM (series often up to 60.7 µM), inactives show top-dose activity change, positive = activation, usual class: activators. 110,000 compounds, 0.02% hits
#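 Readout: BetaGlo luminescence (5 min, room temp) for LacZ from the normally silent maternal Peg3 allele in female Peg3LacZ-Neo ES cells. Cells 300/well, 40 h, 37C, 5% CO2. Data normalized per plate to negative controls.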
# p53ts 39C tox = qHTS Screen for Compounds that Selectively Target Cancer Cells with p53 Mutations: Cytotoxicity of p53ts Cells at the Nonpermissive Temperature; H1299-p53A138V viability at 39C, ATP luminescence, 24 h; Potency, µM (series often up to 46.1 µM), without a hit: top-dose activity change, negative = cell killing, most hits filed as cytotoxic; 130,000 compounds, 1.5% hits; AID 902, 2007; also: % is scaled to controls: 0 for no effect and ±100 for the full control effect; nearly all actives have a fitted effect of over 55% in size
# p53ts 32C kill = qHTS Screen for Compounds that Selectively Target Cancer Cells with p53 Mutations: Cytotoxicity of p53ts Cells at the Permissive Temperature; 130,000 compounds, 0.93% hits; H1299-p53A138V at 32C, ATP luminescence viability, 24 h; Potency, µM (titrated, usually from 46.1 µM), for the others: at the highest dose activity change, negative = cytotoxicity, actives largely listed as cytotoxic;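 also: 0% = DMSO and -100% = full killing by reference compound; nearly all actives have a fitted effect of over 55% in size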
#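 H1299-p53 A138V cells (temperature-sensitive p53) exposed 24 h to up to 46 uM compound at 32C, where p53 is wild-type in conformation. Viability read as ATP luminescence and normalised to DMSO and 100 uM tamoxifen. AC50 fitted with the Hill equation.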
# IkB sig inh = IkB Signaling. ABC-DLBCL IkBa-CBG/CBR dual luciferase ratio, 4 h; response scale: scaled: untreated 0%, proteasome inhibitor 100%. Potency, µM (highest dose often 57.1 µM), inactives show at the highest dose IkBa stabilization activation. 110,000 compounds, 0.04% hits; active = well fitted curve in the direction sought with a large enough effect in the signal ratio, not every such curve was filed as active; inconclusive = small, poorly fitted or top-dose-only effect, or a change in a side signal; the % refers to the signal ratio;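 also: the direction sought is a rising ratio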
#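 Curves were fitted separately to fusion (green), unfused (red) and ratio luminescence, then classed by r2, magnitude and activity. Cells: OCI-Ly3, 4 h compound plus doxycycline at 37C; 10 uM MG-132 defined full response.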
# An asterisk follows results filed as active; ? = inconclusive; · = no result shown; [ ] = remark or other dose. The list is not random: actives were taken first. Their share in the collection is about 1.7%. Unless noted, calls follow the shape of the dose curve; as a rule, active = well fitted curve in the direction sought with a large enough effect; inconclusive = small, poorly fitted or top-dose-only effect, or another doubt; inactive = no such curve, though single readings can be large; an effect the other way counts as inactive or inconclusive. Potency is read from the fitted curve at half-maximal effect.
SMILES,Imprint erasure,p53ts 39C tox,p53ts 32C kill,IkB sig inh
CC(C)c1ccc(C(=O)CC2(O)C(=O)N(CCc3ccccc3)c3ccc(Cl)cc32)cc1 (stereo unspecified),-8%[10.9 µM],16µM*,?,?
CCCCN1C(=O)c2[nH]nc(-c3ccccc3O)c2C1c1ccc(OCc2ccccc2)cc1 (stereo unspecified),-9%[10.9 µM],13µM*,24%,?
CC(C)(C)c1ccc(C(=O)Nc2onc3c2CCCC3)cc1,-12%[10.9 µM],13µM*,13µM*,-2%
Cc1cc(NC(c2nnc(-c3ccccc3)o2)c2ccccc2F)ccc1Br (stereo unspecified),-17%[10.9 µM],42%,-5%,?
CC1CCCN(C(=O)c2cc3ccc4cccnc4c3[nH]2)C1 (stereo unspecified),-57%[10.9 µM],1.6µM*,0.79µM*,?
C[C@H](C(=O)c1ccccc1)[C@@H](c1ccccc1)N1CCOCC1,·,6%[9.22 µM],0%[9.22 µM],0%[11.4 µM]
CCOc1ccccc1NC(=O)c1nn(C)c2c1CSc1ccccc1-2,15%[10.9 µM],16µM*,-1%,-2%
CCCCSCCCNC(=O)c1cn(CC)c2ccc(S(=O)(=O)N(C)C3CCCCC3)cc2c1=O,-15%[10.9 µM],-9%,12%,?
O=C(COC(=O)c1cccs1)c1ccc2ccccc2c1,·,-2%,-12%,·
O=C(c1cc2ccc3cccnc3c2[nH]1)N1CCN(c2ccc(Cl)cc2)CC1,-3%[10.9 µM],-21%,-4%,0%
O=c1c(CCc2ccccc2)nc2cnc(N3CCNCC3)nc2n1Cc1ccc(F)cc1,·,13µM*,2%,-3%[11.4 µM]
O=S(=O)(NCCc1csc(-c2ccc(F)cc2)n1)c1ccc(Cl)cc1,-9%[10.9 µM],-13%,-18%,?
C#CCCCO/N=C1/C[C@@H](O)[C@@H](O)[C@@H]2[C@@H]3C(=O)N(C(C)(C)C)C(=O)[C@H]3CC[C@H]12,·,12%[9.22 µM],10%[9.22 µM],·
COc1ccc(NC(=O)Cn2c(=O)n(Cc3ccco3)c(=O)c3cc(OC)c(OC)cc32)cc1,0%[10.9 µM],?,6%,?
CCOc1ccc(-c2cc(C(=O)NCCc3ccc(Cl)cc3)c3ccccc3n2)cc1,-17%[10.9 µM],?,-27%,1%
Cc1cccc(NC(=O)CN2C(=O)COc3ccc(S(=O)(=O)Nc4ccccc4)cc32)c1C,8%[10.9 µM],2%,-10%,0%
CC(C)CCNC(=O)c1ccc2c(c1)nc1n2CCCCC1,-32%[10.9 µM],3.2µM*,16µM*,?
CC(Oc1ccc(Br)cc1)C(=O)NCc1cccnc1 (stereo unspecified),·,0%,1%,·
CCOC(=O)c1sc(NC(=O)COC(=O)CNC(=O)C2CCCCC2)c(C(=O)OCC)c1C,·,3.2µM*,?,·
CCN(CC)C(=O)c1sc2nc(-c3ccc(OC)cc3)cn2c1C,-60%,?,?,4%
CCCCCCn1c(CN2CCN(CCO)CC2)nc2c1c(=O)n(C)c(=O)n2C,-82%,3.2µM*,2.5µM*,0%
COc1ccc(C(=O)Nc2nnc(SCc3cc(=O)c4cccc(F)c4[nH]3)s2)cc1,-10%[10.9 µM],-26%,7%,?
Cc1ccc(NC(=O)Cn2c(=O)n(CC(=O)NCCc3ccccc3)c(=O)c3ccccc32)cc1C,14%[10.9 µM],10µM*,-28%,?
Cc1ccc2cccnc2c1,3%,6%,-18%[1.84 µM],2%
Cc1ccc(-n2ncc(C(=O)N3CCC(c4ccccc4)C3)c2C2CCN(C(=O)OC(C)(C)C)CC2)cc1 (stereo unspecified),6%[10.9 µM],?,29%,?
SMILES,Imprint erasure,p53ts 39C tox,p53ts 32C kill,IkB sig inh
Cc1ccc(-n2nc3c(N4CCC(C(=O)NCCc5ccccc5C)CC4)nnc(C)c3c2C)cc1,-7%[10.9 µM],20µM*,?,?
COc1cc(C(=O)Nc2ccc3c(c2)OCCO3)ccc1OC(F)F,-75%,13µM*,16µM*,?
O=C(/C=C\Nc1ccccn1)c1ccccc1,-83%,?,10µM*,?
CCOc1ccc(NC(=O)c2ccco2)cc1,-68%,10µM*,10µM*,22%
Cc1ccc(C)c(Nc2nn3c(=O)c4ccc(C(=O)NCc5ccccc5)cc4nc3s2)c1,3%[10.9 µM],13µM*,?,?
Clc1ccccc1-c1nccc(NCCN2CCOCC2)n1,-13%,-13%,-1%,0%[11.4 µM]
CCOc1ccc(-c2cc(CCCC(=O)NCc3cccnc3)no2)cc1,-17%,?,16µM*,?
O=S(=O)(c1cccc(Cl)c1)N1CCCC1,-6%,2%,10%,1%
Cc1ccc(-n2ncc3c(N4CCCCCC4)ncnc32)cc1C,-16%[10.9 µM],?,10µM*,?
Cc1ccc(-c2cc(C(=O)N3CCCC3)no2)cc1,-80%,7.9µM*,7.9µM*,?
N=c1cc(C2(O)CCCCC2)n2c(nc3ccccc32)s1,-51%,1.3µM*,1µM*,0%
Clc1ccc(-c2nnc(SCc3ccon3)o2)c(Cl)c1,-70%,10µM*,10µM*,-1%
CC(Oc1ccc(F)cc1)C(=O)Nc1cc(-c2ccc(F)c(F)c2)no1 (stereo unspecified),-11%[10.9 µM],?,-12%,-3%
CCN(CC)CCOC(=O)c1ccc(NC(=O)c2nn(-c3ccc(C)cc3)c(=O)c3c2c2ccccc2n3C)cc1,-31%[10.9 µM],4µM*,4µM*,?
CCC(=O)Nc1ccc(NC(=O)c2ccccn2)cn1,-73%,?,?,?
COc1nc(C)ccc1-c1noc(-c2ccco2)n1,-67%,13µM*,13µM*,-3%
Cc1ccc(-n2ncc3c(N4CCN(c5ccc(F)cc5)CC4)ncnc32)cc1,-8%[10.9 µM],-29%,10%,?
COCCCN1C(=O)c2[nH]nc(-c3ccccc3O)c2C1c1ccc(OCc2ccccc2)cc1 (stereo unspecified),-8%[10.9 µM],13µM*,25%,?
COc1ccc2nc(NC(=O)c3ccoc3C)sc2c1,-93%,?,7.9µM*,?
Cc1ccnc(NC(=O)CCC2CCCCC2)c1,-32%,13µM*,13µM*,?
Clc1ccc(CCNC(c2nnc(-c3ccccc3)o2)c2ccccc2Cl)cc1 (stereo unspecified),-14%[10.9 µM],7%,8%,12%
FC(F)(F)c1cc(-c2ccco2)nc(NCc2ccco2)n1,-31%,-8%,3%,26%
Cc1nnc2ccc(N3CCN(C(=O)c4ccccc4)CC3)nn12,-11%,4%,0%,3%
CCOC(=O)N/N=C1/C[C@@H](O)[C@@H](O)[C@@H]2[C@@H]3C(=O)N([C@@H](C)c4ccccc4)C(=O)[C@H]3CC[C@@H]12,·,16%[9.22 µM],9%[9.22 µM],·
Cc1ccc(Cn2c(SCC(=O)NCc3ccccc3)nc3ccsc3c2=O)cc1,20%[10.9 µM],16µM*,0%,-2%
CCc1ccc(OCC(=O)Nc2ccc3c(c2)c2ccccc2n3CC)cc1,-6%[10.9 µM],?,?,-3%
